Screening data: PubChem, several laboratories
HCT116 bCat-KO: beta-catenin-lacking colon tumor cell growth suppression. viability, % at 10 µM. HCT116 beta-catenin knockout viability, CellTiter-Glo, 60 h; stronger effect = lower value. AID 818. hit rate 1.5% among 140,000;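 active = viability at or under a set limit, the compound median less 4 SD, cut at about 6% in these data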;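 note: 0% = Hyamine 1622 control at 20 µM and 100% = untreated cell control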
INS promoter inh: TRM-6 insulin promoter activity inhibition. TRM-6 cells (human fetal islet line), insulin promoter-eGFP reporter, imaging; reporter expression induced with tamoxifen. hit rate 0.9% among 130,000. inhibition, % at 2 µM;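 active = inhibition above the mean plus 3 SD, with well images judged a real hit on visual review, cut at about 60% in these data, passing the limit was not always enough; inconclusive = inhibition over the cutoff but images rejected on review; inactive = inhibition not above the cutoff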
PTEN del growth: growth suppressors of cells with PTEN tumor suppressor deletion | HCT116 PTEN-null viability, CellTiter-Glo, 60 h; stronger effect = lower value | viability, % at 10 µM | hit rate 1.2% among 140,000 | AID 827;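 active = viability at or below a set limit, 4 SD under the median of all tested compounds, cut at about 3.7% in these data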;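 note: PTEN knockout HCT116 line with beta catenin targeted HCT116 as companion control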
Lmaj promast: Leishmania major promastigote growth inhibition. AID 1063. hit rate 9% among 200,000. inhibition, % at 10 µM. Leishmania major promastigotes, resazurin fluorescence viability; in the data active = inhibition above about 50%;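 note: promastigotes grown with compound for 44 hours at 28 °C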
ROMK mod: human ROMK K+ channel modulation, primary screen; P48048; Tet-inducible ROMK, thallium flux fluorescence; actives lie on both sides; B-score at 10 µM; hit rate 2% among 130,000; AID 1918;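 active = signal ratio slope over the read window, or its plate-corrected B-score, at least 3 SD from the plate mean, either direction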;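 note: B-score of the F/F0 ratio slope over 7 to 12 s after thallium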
Target sequence (P48048 whole entry, looked up): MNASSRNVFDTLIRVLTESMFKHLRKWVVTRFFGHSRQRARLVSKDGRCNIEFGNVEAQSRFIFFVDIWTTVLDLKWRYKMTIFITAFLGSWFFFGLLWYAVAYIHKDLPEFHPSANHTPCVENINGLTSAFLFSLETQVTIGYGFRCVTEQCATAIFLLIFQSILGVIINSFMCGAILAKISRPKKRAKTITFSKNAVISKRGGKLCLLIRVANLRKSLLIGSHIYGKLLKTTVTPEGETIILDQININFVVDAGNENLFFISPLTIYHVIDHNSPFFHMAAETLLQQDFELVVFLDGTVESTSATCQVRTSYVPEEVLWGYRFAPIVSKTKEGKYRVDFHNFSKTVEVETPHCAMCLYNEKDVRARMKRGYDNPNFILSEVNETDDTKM
p97 ATPase inh: human p97 ATPase inhibition; recombinant p97 ATPase, Kinase-Glo ATP luminescence, 3 h; inhibition, % at 8 µM; hit rate 0.42% among 220,000; in the data active = inhibition above about 15%;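 note: 0% = DMSO vehicle and 100% = wells lacking enzyme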
ROMK hit retest: retested hit modulating human ROMK potassium channel | shares compounds with ROMK mod | ROMK thallium flux, fluorescence ratio; stronger effect = lower value | normalized thallium flux (F/F0 slope) at 10 µM | hit rate 54% among 3,000;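 active = Flux at 10 µM at least 3 SD below or above vehicle control mean in one or both replicates; inconclusive = no clear call, values can overlap the other calls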
Numbers without * were called inactive; ? = inconclusive; / = not tested or not shown. Compounds with a hit are over-represented: about 10% of the library has one in this group of screens.

SMILES	HCT116 bCat-KO	INS promoter inh	PTEN del growth	Lmaj promast	ROMK mod	p97 ATPase inh	ROMK hit retest
CC(NC(=O)c1ccc(F)cc1)c1ccccc1 (centres undefined)	85.2	43.3	89.8	-4.1	/	0.3	/
CCCC1(C(=O)OCC)NC(c2ccc(O)cc2)C2C(=O)N(c3ccc4c(c3)OCCO4)C(=O)C21 (centres undefined)	97.5	20.0	102.5	8.8	1.17*	1.1	0.0748
O=C(CN1CCN(C(c2ccccc2)c2ccccc2)CC1)N1CCN(c2ccccc2)CC1	/	/	/	/	-3.66*	-0.5	0.0627*
Cn1c(=O)[nH]c(Nc2ccccc2)c([N+](=O)[O-])c1=O	/	/	/	-5.0	0.0581	1.0	/
COc1ccccc1OCCOCCOc1ccccc1Cl	88.9	6.2	87.0	0.3	-2.83*	-3.8	0.0736
CCOC(=O)c1nnn(-c2ccc([N+](=O)[O-])cc2[N+](=O)[O-])c1C	/	-23.1	/	47.9	-0.181	6.8	/
O=C1C2CCCCN2C(=O)N1CCN1CCN(c2ccc([N+](=O)[O-])cc2)CC1 (centres undefined)	80.3	/	79.2	-4.3	-2.83*	5.7	0.0473*
O=C1/C(=C/c2ccncc2)SC(=S)N1Cc1ccccc1	/	/	/	/	/	8.2	/
COc1ccc(OC)c(S(=O)(=O)N2C(C)CCCC2C)c1 (centres undefined)	93.4	0.0	96.8	-1.6	-1.56	0.1	/
COCCN(Cc1ccccc1)C(=S)Nc1ccc(OC(F)F)cc1	78.6	7.1	81.2	6.7	-2.07	-0.5	/
COc1ccc(S(=O)(=O)NNC(N)=S)cc1	/	/	/	0.6	0.305	-3.1	/
CCN(CC)c1ccc(N=Cc2cc(Br)ccc2O)cc1	/	-100.0	/	9.4	-5.58*	2.1	0.0639*
CCN(CCN(C)C)C(=O)c1ccc2c(c1NCCO)C(=O)c1ccccc1C2=O	/	/	/	16.2	-0.115	-0.8	/
CCN(CC(=O)NC(C)(C)C)C(=O)CCl	79.0	-38.8	92.2	25.9	/	1.0	/
COc1ccc(CNc2nc3ccccc3n2C)c(OC)c1	/	/	/	-5.6	-7.63*	0.2	0.0771
C/C(=N\NC(=O)c1ccccc1)c1cc2cc([N+](=O)[O-])ccc2oc1=O	53.6	/	52.8	-5.6	-2.89*	8.9	0.0552*
COc1ccc(CCNC(=O)C2CCN(Cc3nc(-c4cccc(Cl)c4)oc3C)CC2)cc1OC	46.9	/	60.7	8.3	/	0.9	/
COc1cc(OC)c2c(OC)cccc2n1	93.0	-10.3	105.8	15.9	-0.965	3.8	/
CCOC(=O)C1(CCc2ccccc2)CCN(Cc2c(O)cccc2OC)CC1	/	7.1	/	91.4*	-2.79*	-0.5	0.0547*
Cc1nc2cc(C(=O)OCC(=O)NC34CC5CC(CC(C5)C3)C4)ccc2n1-c1ccccc1	79.9	-23.3	81.1	-1.8	-2.99*	-2.4	0.0645*
Cc1ccc(C2CC(c3cccs3)=NN2C(=O)c2ccco2)o1 (centres undefined)	/	-158.3	/	7.8	-5.54*	0.4	?
CN(C)CCNC(=O)/C(=C/c1ccc(-c2ccc(Cl)cc2)o1)NC(=O)c1ccccc1	0.9*	-85.7	0.8*	100.2*	-4.38*	-8.9	0.0605*
N#CC1=C(N)N(c2ccccc2)C(c2ccccc2)C1(C#N)C#N (centres undefined)	67.8	39.1	65.4	13.4	-3.04*	-1.5	0.0546*
CCOC(=O)C(C)Oc1ccc(NC(=O)C(Cl)Cl)cc1 (centres undefined)	/	/	/	/	-0.502	7.3	/
CN(CCCOc1ccccc1Br)Cc1ccccc1	/	61.5	/	17.9	-1.29	0.1	/
SMILES	HCT116 bCat-KO	INS promoter inh	PTEN del growth	Lmaj promast	ROMK mod	p97 ATPase inh	ROMK hit retest
CN1CC=C2C(C#N)=C(N)C(C#N)(C#N)[C@H](c3cccc(Cl)c3)C2C1 (some centres undefined)	85.4	-7.1	86.8	8.6	-3.78*	3.6	0.0449*
CCN(CC)S(=O)(=O)c1cc(C)ccc1SC	89.6	-26.7	80.8	-2.6	-0.319	-0.2	/
O=C(C1CCN(CCCc2ccccc2)CC1)N(CCc1ccccc1)Cc1ccccc1	18.5	25.0	24.3	91.0*	-5.02*	-2.8	0.0505*
Cc1ccc(C(=O)Nc2c(C)n(C)n(-c3ccccc3)c2=O)cc1	/	-93.3	/	-9.5	-0.0384	-0.4	/
O=S(=O)(c1cccs1)N1CCN(CC(O)COC2CCCc3ccccc32)CC1 (centres undefined)	88.8	/	90.9	15.2	/	-0.6	/
O=C(NCC(=O)N(c1cccc(F)c1)C(C(=O)NC1CCCC1)c1cccnc1)c1cccs1 (centres undefined)	/	-125.0	/	-5.7	0.0806	1.3	/
Cc1c(N(C)C)nc2ccccc2c1N	105.2	0.0	105.9	16.0	/	6.7	/
S=C(NCCc1ccccc1)NC1CC2CCC(C1)N2Cc1ccccc1 (centres undefined)	/	0.0	/	94.2*	-2.33*	-4.1	0.0571*
CSc1cccc(NC(=S)Nc2cc(C)ccc2C)c1	/	/	/	/	/	2.8	/
COC(=O)N/N=C/c1cccs1	/	/	/	-4.5	-0.127	6.0	/
O=C(c1cccc2ccccc12)N1CCN(CC2CC=CCC2)CC1 (centres undefined)	90.6	-14.3	86.1	29.7	-2.64*	-2.7	0.0586*
O=C(NC1CCSC1=O)C1CCCCC1 (centres undefined)	/	/	/	-3.9	2.42	5.3	/
Cc1ccc(N2CCN(C(=O)CN3C(=O)c4ccccc4C3=O)CC2)cc1	99.4	20.0	94.3	1.6	1.89*	2.1	0.0738
COc1ccc(CC(=O)NCCc2ccc(S(N)(=O)=O)cc2)cc1	98.9	32.4	98.8	-3.3	1.53*	3.7	0.0852
O=C(O)c1ccc2c(c1)SC1=NS(=O)(=O)CCN12	/	/	/	/	/	11.4	/
Cc1cccc(-c2ncc(CN3CCCC(CO)(Cc4ccccc4C)C3)cn2)c1 (centres undefined)	/	/	/	15.0	0.618	0.3	/
CCCCC(c1nnnn1C1CCCC1)N1CCN(C2CCCCC2)CC1 (centres undefined)	78.8	-63.2	79.7	2.0	-4.07*	-0.2	0.0631*
Cc1nnc(SCC(=O)NC(=O)Nc2ccc3c(c2)OCCO3)s1	/	/	/	7.8	-0.503	1.3	/
CCOC(=O)c1c(N)sc2c(OCC)c(Br)ccc12	67.4	16.7	53.1	10.7	0.118	-3.2	/
COc1ccccc1/C=C/C=N/NC(=O)c1ccc(=O)n(C)c1	86.3	36.7	88.5	33.4	/	2.7	/
O=C1C2CCCN2C(c2ccccc2F)N1c1ccc(Cl)cc1 (centres undefined)	76.6	/	85.6	1.5	1.53*	2.8	0.0753
Cc1noc(C(F)(F)F)c1C(=O)NNC(=O)c1cccc(C(F)(F)F)c1	/	/	/	/	-0.00102	4.7	/
O=C(Nc1nnc(C(F)(F)F)s1)c1ccc(Br)s1	/	/	/	10.0	-2.96*	-0.6	0.0901
